PubChem BioAssay AID2216 (Broad Institute, 2009)
The whole screen tested about 300,000 compounds, of which about 3,300 (1.1%) were called active. About 6% were inconclusive and are not listed.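 Rule for the calls: active = more than half of the replicate wells show a fall in the fluorescence ratio signal beyond about 16% (limit read from the data, passing the limit was not always enough); inconclusive = exactly half of the replicate wells pass the set limit; inactive = fewer than half of replicates pass the limit.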 Only a selection was taken, and actives are over-represented in it overall.

These molecules were tested on Ran GTPase (GTP-bound) - importin-beta complex (assay: inhibitors of RanGTP-importin-beta interaction, primary screen, biochemical, FRET, CFP-Ran, YFP-importin-beta, homogeneous (AID 2216;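 note: 0% = DMSO wells and 100% = Ran loaded with GDP instead of GTP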)). Conditions: cell-free CFP-Ran/YFP-importin-beta FRET ratio; stronger effect = higher value; concentration not given here.

| Structure (SMILES) | inhibition |
| --- | --- |
| Cc1nc2ccccc2c(=O)n1-c1ccc(NS(=O)(=O)c2ccc(F)cc2F)cc1 | 0.359% (inactive) |
| O=C(CSC(=S)N1CCCCC1)c1c(F)cccc1F | 18.8% (active) |
| CCCOc1ccc(Cl)cc1Nc1nc(NCCO)nc(N2CCCC2)n1 | -4.43% (inactive) |
| O=C(Nc1cccc(NC(=O)c2ccccc2[N+](=O)[O-])c1)c1ccccc1Cl | 1.99% (inactive) |
| CCN(CC)c1ccc2oc(=O)c(C)nc2c1 | -87.9% (inactive) |
| COC(=O)C1=CN(C)C=C(C(=O)OC)C1c1ccc(Cl)cc1Cl | 2.63% (inactive) |
| CCN1C(=O)[C@H]2[C@@H](c3ccc(SC4CCCCC4)c(OC)c3)N[C@@](Cc3ccccc3)(C(=O)OC)[C@H]2C1=O | -1.26% (inactive) |
| CC1(C)CC(=O)NC=C(c2ccccc2)C1 | 25.4% (active) |
| COc1ccc(OC)c2sc(NC(=O)C3COc4ccccc4O3)nc12 (stereo not given) | 18.3% (active) |
| COC(=O)Cc1ccc(OCC(=O)Nc2ccc(OC(F)(F)F)cc2)cc1 | -0.217% (inactive) |
| COc1ccc(C)cc1NC(=O)CSc1ccc(Cl)cc1 | 27.5% (active) |
| CC(C)C1C2=C(CC(C)(C)CC2=O)ON1c1ccccc1 (stereo not given) | 26.1% (active) |
| Cc1ccn2c(=O)nc(SCC(=O)NCc3ccc4c(c3)OCO4)nc2c1 | -2.18% (inactive) |
| Cc1ccc(-c2nc3ccccc3[nH]c2=O)cc1 | 3.42% (inactive) |
| CCCn1nc(NS(=O)(=O)c2ccc(F)cc2)c2cc3ccccc3nc21 | 4.53% (inactive) |
| O=C(Nc1cccc2ncccc12)C(Cl)(Cl)Cl | -1.34% (inactive) |
| Cc1ccc(OCC(=O)Oc2ccccc2[N+](=O)[O-])cc1 | 0.472% (inactive) |
| O=C(NCc1ccc2c(c1)OCO2)c1c(O)nc2sccn2c1=O | -0.147% (inactive) |
| Cc1c(C)n2c(SCC(=O)NC3CCCC3)nnc2[nH]c1=O | 1.36% (inactive) |
| O=C(N/N=C/c1cccnc1)c1cc2ccccc2cc1O | -5.78% (inactive) |
| COc1ccc2oc(=O)c(C(=O)N3CCCC3)cc2c1 | 0.715% (inactive) |
| COc1ccccc1C(=O)NCCC(=O)NCC(c1ccco1)N1CCCCC1 (stereo not given) | 2.56% (inactive) |
| O=C(NNC(=O)c1cc(-c2ccccc2Cl)nc2ccccc12)c1csc(N2CCOCC2)n1 | 1.15% (inactive) |
| COc1cccc(NC(=O)CSc2nccn(-c3ccc4c(c3)OCCO4)c2=O)c1 | -2.91% (inactive) |
| CCc1ccc(NC(=O)N2CCc3ccccc3C2)cc1 | -4.66% (inactive) |
